Hit rate of the full screen: of about 360,000 compounds, about 25,000 (6.9%) were called active. Inconclusive results (about 9%) are left out. What follows is part of a selection rich in actives, with near analogues and random picks from the rest. Unmarked numbers belong to inactive results. Calls follow the shape of the dose curve; as a rule, active = well fitted inhibition curve with a large enough effect; inconclusive = small, poorly fitted or top-dose-only effect; inactive = flat fitted curve, though single readings scatter.
Target: Luciferin 4-monooxygenase (Photinus pyralis) (UniProt P08659)
Test: qHTS profiling assay for firefly luciferase inhibitor/activator using purifed enzyme and Km concentrations of substrates (counterscreen for miR-21 project); also: nearly all actives have a fitted effect of over 55% in size;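 as to activity change, negative = inhibition: plate controls were vehicle for no effect and reference inhibitor for full effect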
Details: purified FLuc, luminescence inhibition; series mostly up to 57.5 µM; activity change, negative = inhibition: at the top concentration
Description: MLPCN Grant: 1 R21 NS059478-01 (miR-21 grant) Assay Provider: NCGC NCGC Assay Overview: Firefly (Photinus pyralis) luciferase is one of the most commonly used transcriptional reporters for a number of reasons. It is considered one of the more dynamically responsive reporters -that is, responsive to changes in reporter transcription - as it requires no post-translational modifications and is enzymatically active directly after protein synthesis (Wood, 1998). Additionally, the half-life of the luciferase protein is short relative to other reporter-gene products (Wood, 1995). Whereas reporters with long half-lives potentially allow for increased signal due to accumulation of reporter-gene product, once accumulated in the cell, dynamic changes in reporter-gene expression may be difficult to detect(Fan and Wood, 2007; Almond et al., 2004). It has been shown that wild-type P. pyralis luciferase has a half-life of approximately […] hours in mammalian cells (Thompson et al., 1991). Firefly luciferase reporter-gene assays are also generally considered one of the most sensitive assay types (Wood, 1995; Wood, 1998). Although light produced in a bioluminescence reaction is of lower intensity than that produced during fluorescence emission, this is offset by little to no background light inherent to luminescent assays. Thus the luciferase reporter can be expressed at much lower levels than fluorescent proteins while still providing robust signal. # However, it was initially observed, in 1991, by Thompson et al., that compounds that resemble the substrates of firefly luciferase (FLuc) can act as competitive inhibitors of the enzyme, and that these compounds, upon interaction with luciferase in the cell, can actually stabilize the protein and increase its half-life. Accumulated intracellular FLuc protein can be measured as an increase in luminescence signal, upon addition of detection reagents (which contain high concentrations of FLuc substrates) commonly used in high-throughput screening. In cell-based reporter gene assays that use FLuc as the reporter gene to quantitate the potential influence of a given compound against the target biology, this apparent increase in luminescence can mistakenly be interpreted as identification of a compound that is active against the target of interest. This is the case for the miR-21 FLuc reporter gene assay used to identify inhibitors of the miR-21 pathway (PubChem AID 2289) - compounds of interest will inhibit miR-21 biogenesis/expression or activity, and are identified by causing an increase in luminescence, due to increased FLuc translation. However, FLuc inhibitory compounds that stabilize the FLuc protein will give an identical read-out, making it difficult to distinguish compounds that are active against the target from those active against FLuc. Previous profiling work to determine the prevalence of compounds that affect FLuc enzymatic activity (PubChem AID 411) identified that ~3% of the MLSMR library (then at ~72K) inhibited FLuc. […] Since the MLSMR had grown to ~350K compounds, and since it was expected that a significant percentage of compounds found active in the miR-21 FLuc assay would be FLuc inhibitors, the library was screened for activity against FLuc using a biochemical assay of purified FLuc and KM concentrations of FLuc substrates (D-luciferin and ATP).
NCGC Assay Protocol Summary: Reagents: 50mM Tris acetate, pH 7.5; 10mM Mg acetate; 10uM D-luciferin (Sigma #L9504); 10uM ATP; 0.01% Tween-20; 0.05% BSA; 10nM P. pyralis luciferase (Sigma #L9506) Control compounds used were two known firefly luciferase inhibitors (compounds (2) and (5) in Auld et al., 2010), and DMSO. […]

Sequence of Luciferin 4-monooxygenase (Photinus pyralis) (P08659 whole entry, looked up): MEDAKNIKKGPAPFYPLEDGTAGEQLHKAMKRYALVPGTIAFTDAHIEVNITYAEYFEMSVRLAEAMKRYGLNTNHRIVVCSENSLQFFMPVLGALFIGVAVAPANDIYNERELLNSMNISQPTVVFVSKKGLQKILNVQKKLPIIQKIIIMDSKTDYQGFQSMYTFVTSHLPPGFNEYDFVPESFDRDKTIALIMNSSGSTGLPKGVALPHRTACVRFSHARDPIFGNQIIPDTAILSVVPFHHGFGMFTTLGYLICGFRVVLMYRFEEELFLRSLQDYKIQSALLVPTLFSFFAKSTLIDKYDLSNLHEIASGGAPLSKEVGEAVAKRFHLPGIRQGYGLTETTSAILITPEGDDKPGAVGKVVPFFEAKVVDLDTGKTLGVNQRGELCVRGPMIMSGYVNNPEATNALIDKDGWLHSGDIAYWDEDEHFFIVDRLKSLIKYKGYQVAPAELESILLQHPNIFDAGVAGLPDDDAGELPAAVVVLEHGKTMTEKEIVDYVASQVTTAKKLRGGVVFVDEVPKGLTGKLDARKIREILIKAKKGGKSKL

Row | SMILES | activity change, negative = inhibition [%] | Potency
1 | COc1ccc(/C=C/c2nc(C#N)c(NCc3ccc(F)cc3)o2)cc1OC | -8.93 | –
2 | CCN1C(=O)c2ccccc2Sc2ccc(NC(=O)Cc3ccc(OC)cc3)cc21 | -6.99 | –
3 | Cc1onc(-c2ccccc2Cl)c1C(=O)NCCn1ccc2ccccc21 | 11.8 | –
4 | Cc1ccc(S(=O)(=O)N(C)C)cc1NC(=O)CN1c2cccc3cccc(c23)S1(=O)=O | 5.47 | –
5 | COc1ccc(-n2nnnc2CNC(=O)c2ccc3ccccc3c2)cc1 | 2.8 | –
6 | CCCCCc1ccc(-c2ccc(C(=O)O)cc2)nc1 | – | 0.675 µM (active)
7 | COc1ccc(CC(=O)NCC(=O)N/N=C/c2cc(Br)ccc2OC)cc1 | -11.2 | –
8 | O=C(Cn1ncc2c3ccccc3n(Cc3ccccc3)c2c1=O)NCCCN1CCOCC1 | 1.27 | –
9 | CC(=O)C1=C(C)NC(=O)NC1c1cc(Br)ccc1OCC#N (configuration not stated) | 1.51 | –
10 | Cc1c(NC(=O)CSc2nnc(-c3cccnc3)n2N)c(=O)n(-c2ccccc2)n1C | 5.52 | –
11 | Cc1c(C(C)CCCO)oc(=O)c2c1Oc1c(C)c(C(C)C[C@@H](C)O)oc(=O)c1C2 (some centres not stated) | 2.46 | –
12 | COc1ccccc1NC(=O)CN1C(=O)c2ccccc2Sc2ccc(C(=O)N3CCCC3)cc21 | -10.2 | –
13 | CCN(CC)S(=O)(=O)c1ccc2c(c1)N(CC(=O)NCc1ccccc1)C(=O)CS2 | -0.306 | –
14 | CCOC(=O)C1CCCN(C(=O)/C=C/c2ccc(OC)cc2)C1 (configuration not stated) | -18.1 | –
15 | Cc1cccc(C)c1-n1ncc(C(=O)NCCCN2CCCCC2)c1C1CCN(C(=O)OC(C)(C)C)CC1 | -1.11 | –
16 | COc1ccc(CC(=O)Nc2nc(-c3ccc(F)c(F)c3)cs2)cc1OC | 5.15 | –
17 | O=C(CC1CCCCC1)NCc1ccccc1 | -18.6 | –
18 | COC(=O)[C@]1(S(=O)(=O)c2ccccc2)C[C@@H]2ON=C(c3ccc(OC)cc3)[C@@H]2C1 | -11.7 | –
19 | COc1ccc(N2CCN(C(=O)COc3ccc4c(C)cc(=O)oc4c3)CC2)cc1 | 1.41 | –
20 | O=C(NCC12CC3CC(CC(C3)C1)C2)c1cc2nc(-c3ccccc3)cc(C(F)(F)F)n2n1 | -0.997 | –
21 | CN(Cc1cc2cc(F)ccc2[nH]1)Cc1nc(-c2cnccn2)no1 | 1.36 | –
22 | Cc1ccccc1Nc1nnc(SCC(=O)c2cc3ccccc3o2)s1 | -1.37 | –
23 | O=C(Nc1ccc(CN2CCOCC2)cc1)c1cc(Cl)ccc1Cl | -1.52 | –
24 | CCN1C(=O)/C(=C2\SC(N3CCCCC3)=NC2=O)c2ccccc21 | – | 3.38 µM (active)
25 | COc1ccc(-n2nc(C(=O)NCC(=O)Nc3cccc(C)n3)c3ccccc3c2=O)cc1 | 2.32 | –
26 | O=C(CNC(=O)OCc1ccccc1)NC1CCCCNC1=O (configuration not stated) | -1.31 | –

Row | SMILES | activity change, negative = inhibition [%] | Potency
27 | CN(C(=O)COC(=O)Cn1cnc2c1c(=O)n(C)c(=O)n2C)C1(C#N)CCCCC1 | 3.02 | –
28 | CCc1cc(=O)oc2c(C)c(OCC(=O)NCCN3CCOCC3)ccc12 | 2.46 | –
29 | CC(C)CC(=O)NCC(c1ccc2c(c1)OCO2)N1CCN(c2ccc(F)cc2)CC1 (configuration not stated) | -1.61 | –
30 | COc1ccc(NC(=O)N2CCC(Cc3ccccc3)CC2)cc1 | – | 15.1 µM (active)
31 | COc1cc(/C=C(/NC(=O)c2ccccc2)C(=O)Nc2cccc(O)c2)c([N+](=O)[O-])cc1OC | 0.805 | –
32 | CCC1SC(CC)C(=O)N(CC(=O)NC2CCCCC2)C1=O (configuration not stated) | 5.3 | –
33 | N#Cc1ccc(CSc2nnc3ccccn23)cc1 | -0.254 | –
34 | Cc1ccc(NC(=O)c2cc3cc(C)ccc3n2C)cc1 | -7.32 | –
35 | O=S(=O)(NCCS(=O)(=O)N1CCN(c2ccccc2)CC1)c1ccc(Cl)cc1 | 0.0657 | –
36 | Cc1ccc2nc(-c3ccncc3)cc(C(=O)Nc3ccc(OC(F)F)cc3)c2c1 | -7.69 | –
37 | CCOc1cc(-c2nnc(SCC(=O)NC3CCCCC3)nc2-c2ccc(OC)c(OCC)c2)ccc1OC | 2.92 | –
38 | COc1ccc(NC(=O)CCCc2nnc3n(CCC(C)C)c(=O)c4sccc4n23)c(OC)c1 | 1.17 | –
39 | O=C(c1ccc(Cl)c([N+](=O)[O-])c1)N1CCN(c2ccccc2)CC1 | 2.27 | –
40 | COc1cccc(C2Nc3cccc4cccc(c34)N2)c1 | – | 26.9 µM (active)
41 | Cc1cccc(C(=O)Nc2ccc(CC(=O)O)cc2)c1 | – | 9.53 µM (active)
42 | COc1cc(C(=O)N2CCN(c3ccc(Nc4ccc(C)cc4)nn3)CC2)cc(OC)c1OC | 1.35 | –
43 | COc1ccc(C2=NC(c3ccncc3)=Nc3ccc(Br)cc3N2)cc1 | -16.1 | –
44 | CCOC(=O)c1ccc(N2C(=O)c3[nH]nc(-c4ccccc4)c3C2c2ccc(C(C)C)cc2)cc1 (configuration not stated) | 1.51 | –
45 | COc1cccc(CNC(=O)CN2C(=O)CCc3cc(S(=O)(=O)N4CCOCC4)ccc32)c1 | -4.52 | –
46 | NC(=O)c1cc(-c2cccnc2)nc2ccc(Br)cc12 | -5.36 | –
47 | Cc1ccc(/C=N/NC(=O)c2sccc2OCc2ccc(F)cc2)cc1 | – | 1.35 µM (active)
48 | O=C(Nc1cccc(F)c1)NC1CCCc2ccccc21 (configuration not stated) | -1.61 | –
49 | CC(=O)Nc1ccc(NC(=O)CCCc2nc(-c3ccc(C(C)(C)C)cc3)no2)cc1 | – | 2.69 µM (active)
50 | CC(C)[C@H](NC(=O)c1ccc(F)cc1)C(=O)OCC(=O)NC(=O)c1cccn1C | 0.441 | –
51 | Cc1nnc(SCC(=O)N2CCN(c3ccccc3)CC2)n1-c1ccccc1 | 1.26 | –
52 | CC(C)(C)OC(=O)N/N=C/c1ccc(C(=O)O)cc1 | – | 19 µM (active)

— PubChem BioAssay AID588342 (National Center for Advancing Translational Sciences (NCATS), 2011)
